Test results reported in PubChem BioAssay AID430 (Sanford-Burnham Center for Chemical Genomics, 2006).
About 1,100 (1.7%) of roughly 63,000 compounds were called active. Cut-off read from the data, not from the text of the source: active = cytotoxicity above about 50%; inactive = the rest. The full list was thinned out, with actives kept by preference. Potency and affinity values are given separately.

Test: cytotoxicity in HPDE-C7 cells, cell-based, fluorescence, HTS (AID 430);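 note: cells exposed to compound for 48 hours before viability readout; 0% = vehicle and 100% = reference cytotoxic drug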
Settings: HPDE-C7 pancreatic duct cells viability, at 10 µM, stronger effect = higher value

SMILES | cytotoxicity
O=C(Nc1nnc(-c2cccs2)o1)c1cccc(C(F)(F)F)c1 | 78.7% (active)
O=C(Nc1ccon1)c1ccc2c(c1)OCO2 | -3.5% (inactive)
CCC1(CC)Nc2ccccc2C(=O)N1c1ccc(NC(C)=O)cc1 | 10.6% (inactive)
N#CCSc1nc2cc(C(=O)N3CCC(C(N)=O)CC3)ccc2c2nc3ccccc3n12 | 75.7% (active)
CSc1ccc(S(=O)(=O)Nc2ccc3c(c2)OCCO3)cc1 | 8.6% (inactive)
CCOC(=O)C1=C(c2ccccc2)NC(SCC(=O)Nc2ccc(C)cc2)=C(C#N)C1c1ccco1 (centres undefined) | 10.3% (inactive)
O=C(COc1cc(Cl)c(Cl)cc1Cl)Nc1ccncc1 | 14.9% (inactive)
CCC1CCCCN1S(=O)(=O)c1ccc(C(=O)Nc2nnc(-c3cccs3)o2)cc1 (centres undefined) | 37.7% (inactive)
Cc1cc2c(c(=O)n1CCN(C)C)C(c1ccncc1)C(C#N)=C(N)O2 (centres undefined) | 13.1% (inactive)
O=C(O)c1cnn2c1NC(c1ccc(F)cc1)CC2C(F)(F)F (centres undefined) | -9.5% (inactive)
CCCCOc1ccccc1NC(=O)CC1Nc2ccccc2NC1=O (centres undefined) | -9.1% (inactive)
Cc1c(C(=O)O)sc2ncnc(N3CCCCC3C)c12 (centres undefined) | 9.8% (inactive)
Cc1noc(C)c1C(=O)OCC(=O)c1c[nH]c2ccccc12 | 4.1% (inactive)
N#Cc1c(NC(=O)CN2CCOCC2)oc(-c2ccccc2)c1-c1ccccc1 | -0.2% (inactive)
N#CC1=C(N)NC(SCC(=O)Nc2ccccc2)=C(C#N)C12CCCC2 | 1.6% (inactive)
CCOc1ccc2nc(NCCNC(=O)C3CC3)c(C)cc2c1 | -13.7% (inactive)
CSc1nc2ccc(NS(=O)(=O)c3ccc(Cl)s3)cc2s1 | 55.3% (active)
O=C(Nc1nc(-c2cc3ccccc3oc2=O)cs1)c1ccco1 | 85% (active)
CC1Cc2ccccc2N1C(=O)Cn1nnc(-c2ccccc2NC(=O)C2CCC2)n1 (centres undefined) | -11.1% (inactive)
CCOC(=O)COc1cccc2c(=O)n(CC(=O)N3CCc4ccccc43)ccc12 | -7.9% (inactive)
Cc1ccc(-c2cc(-c3ccccc3)c(C#N)c(N)n2)o1 | 29.8% (inactive)
CCOC(=O)C1CCCN(CC(=O)Nc2c(C(=O)OC)[nH]c3ccc(C)cc23)C1 (centres undefined) | -8.3% (inactive)
CC1(C)Cc2c(C#N)c(SCCOc3ccccc3)nc(N3CCOCC3)c2CO1 | 59.4% (active)
O=C1c2ccccc2C(=O)N1CCSc1nnc(-c2ccco2)n1Cc1ccccc1 | 4.3% (inactive)

SMILES | cytotoxicity
CCOC(=O)C1=C(CSc2nc3c(cc2C#N)CCC3)OC(N)=C(C#N)C1c1ccccc1 (centres undefined) | 101% (active)
CCCCCSc1nc2c(cnn2-c2ccccc2)c(=O)[nH]1 | 57.7% (active)
CC(OC1=CC(=O)CCC1)C(=O)c1ccccc1 (centres undefined) | -4.7% (inactive)
c1ccc(Cc2nnc3sc(Nc4ccccc4)nn23)cc1 | 3% (inactive)
CCOCCOC(=O)C1=C(C)N(C)C(=O)NC1c1ccccc1Cl (centres undefined) | -0.5% (inactive)
Nc1nc(CSc2ncn(-c3ccccc3)n2)cs1 | 15.3% (inactive)
O=C(Oc1cccc2cccnc12)c1cccc(-n2cnnn2)c1 | 20.3% (inactive)
Cc1nnc2sc(-c3cc4ccccc4o3)nn12 | 5.6% (inactive)
CC(=O)N(Cc1cc(=O)[nH]c2ccccc12)c1cccc(C)c1 | 12% (inactive)
COc1ccc(N2CCN(C(=O)c3cn(C)c(=O)c4c3c3ccccc3n4C)CC2)cc1 | 10.1% (inactive)
OCC(CO)(CO)N=Cc1c(O)ccc2ccccc12 | 58.9% (active)
CC1CCN(S(=O)(=O)c2ccc(NC(=O)Cn3nnc(-c4ccccc4)n3)cc2)CC1 | 3.7% (inactive)
CN1CC2=Cc3ccccc3OC23Oc2ccccc2C=C3C1 | 58.3% (active)
c1ccc(-c2cc(-c3nc(-c4cccnc4)no3)c3ccccc3n2)cc1 | -11.7% (inactive)
CC(=O)C1=C(O)C(=O)N(Cc2ccco2)C1c1ccc(F)cc1 (centres undefined) | -1.4% (inactive)
CCOC(=O)c1cnn(-c2ncnc3c2oc2ccccc23)c1N | -2.5% (inactive)
COc1ccc(CCNC(=O)c2cc3ccccn3n2)c(OC)c1OC | -7% (inactive)
CCCNC(=O)c1ccccc1NS(=O)(=O)c1ccc2c(c1)OCCO2 | 14.8% (inactive)
CCOC(=O)C(C#N)c1ccccn1 (centres undefined) | -13.9% (inactive)
O=C(CSc1nc2cc(Cl)ccc2s1)NC(=O)NCc1ccco1 | -4.7% (inactive)
Cc1nnc(NC(=O)c2cccc(F)c2)s1 | -2.4% (inactive)
CCn1cc(C(=O)N2CCCC2)c(=O)c2cc(S(=O)(=O)N3CCOCC3)ccc21 | -4.3% (inactive)
COc1ccc(C2c3c(-c4cc(Cl)c(C)cc4O)n[nH]c3C(=O)N2Cc2cccnc2)cc1OC (centres undefined) | 26.6% (inactive)
CCOc1c(OC)cccc1C1CC(=O)Nc2cc(OC)c(OC)cc21 (centres undefined) | 7.3% (inactive)

SMILES | cytotoxicity
COc1nc(NC23CC4CC(CC(C4)C2)C3)nc(OC)n1 | -8% (inactive)
CC(C)(C)N1C(=O)Cc2c1nc(N)c1c(N)nc(N3CCCCC3CO)c(C#N)c21 (centres undefined) | 54.6% (active)
O=C(c1ccc(S(=O)(=O)N2CCC(c3nc4ccccc4s3)CC2)cc1)N1CCOCC1 | 1.1% (inactive)
COc1cccc(CNC(=O)Cn2c(=O)oc3ccccc32)c1OC | -4.3% (inactive)
CCOC(=O)c1[nH]c(C)c(C(=O)Nc2ccc(C)cc2C)c1C | 51.9% (active)
CCOC(=O)Cc1csc(NC(=O)CSc2ncnc3c2cnn3-c2ccccc2Cl)n1 | 57.4% (active)
O=C(CSc1nc2ccccc2c(=O)n1Cc1ccco1)NCc1ccco1 | -1.8% (inactive)
CC1CCCCN1CCn1cnc2c([nH]c3ccccc32)c1=O (centres undefined) | -2.1% (inactive)
CCOC(=O)C1=C(C)NC(SCC(=O)Nc2cc(C)on2)=C(C#N)C1c1cccs1 (centres undefined) | 10.6% (inactive)
CCCn1c(NC(=O)c2cccc(S(=O)(=O)N3CCCC3)c2)nc2ccccc21 | 61.9% (active)
COC(=O)c1ccc(CSc2nc(N)cc(N)n2)cc1 | -4.4% (inactive)
Oc1c(C(c2cccs2)N2CCN(c3ccccc3)CC2)sc2ncnn12 (centres undefined) | -10% (inactive)
CCSc1ncnc2c(C#N)c3n(c12)CCCCC3 | -13.6% (inactive)
COc1ccc(-c2oc3ncnc(NCCN4CCOCC4)c3c2-c2ccc(OC)cc2)cc1 | 3.3% (inactive)
CCCOc1ccc2ccccc2c1/C=N/n1c(C)nnc1-n1nc(C)cc1C | 41.9% (inactive)
COCCNC(=O)C(c1ccccc1C)N(CCOC)C(=O)Cn1nnc2ccccc21 (centres undefined) | 4.3% (inactive)
CC1Cc2ccccc2N1C(=O)CSc1nnc(NC(=O)Cc2cccs2)s1 (centres undefined) | -10% (inactive)
CC1(C)CC(=O)C(C=NC2CCCCC2)=C(O)C1 | -6.9% (inactive)
COc1ccc(CN(C(=O)CSc2nnc(-c3ccccc3F)o2)c2ccc(F)cc2)cc1 | 6.6% (inactive)
COc1ccc(C2C(C(C)=O)=C(O)C(=O)N2C)c(OC)c1 (centres undefined) | 6.1% (inactive)
CCN(C(=O)c1ccc(C(C)(C)C)cc1)c1nnc(Cn2nnc3ccccc32)s1 | 81.9% (active)
COC(=O)c1ccc(Oc2ccc3nnc(C)n3n2)cc1 | -7.1% (inactive)
COc1cc2[nH]c(=O)n(CCC(=O)N3CCN(c4cc(Cl)ccc4C)CC3)c(=O)c2cc1OC | 63.8% (active)
CCCC(=O)NCCCc1nc2ccccc2n1CC | -20.4% (inactive)

SMILES | cytotoxicity
Cc1nc2c(o1)CCc1ccccc1C2N1CCN(C)CC1 (centres undefined) | -16.4% (inactive)
COc1ccccc1-c1cc(C(=O)NC(C)C)no1 | -2.5% (inactive)
CC(C)n1nc(C(=O)Nc2nc3ccc(S(C)(=O)=O)cc3s2)c2ccccc2c1=O | 54.4% (active)
CC(C)Oc1ccccc1C1CC(=O)Nc2cc3c(cc21)OCCO3 (centres undefined) | 56.4% (active)
CC1(C)CC(=O)C2=C(C1)N(CCN1CCOCC1)C1=C(C(=O)CC(C)(C)C1)C2c1cccc(Cl)c1 | 3.8% (inactive)
O=C(Cn1cccc1)Nc1ccc(OC(F)(F)F)cc1 | -1.8% (inactive)
COc1ccccc1OCc1nc(C#N)c(NCc2ccco2)o1 | 3.4% (inactive)
COc1ccc(CN(CC2CCCO2)S(=O)(=O)c2ccc(C(=O)O)cc2)cc1OC (centres undefined) | 8.1% (inactive)
Fc1ccc(-c2cc3nc(-c4ccccc4)cc(N4CCOCC4)n3n2)cc1 | -7% (inactive)
c1ccc(-c2noc(CN3CCN(c4ccccc4)CC3)n2)cc1 | -1.5% (inactive)
COc1cccc2c1C(=O)c1c(O)c3c(c(O)c1C2=O)C[C@@](O)(C(=O)CO)C[C@@H]3O[C@H]1C[C@H](N)[C@H](O)[C@H](C)O1 | 102% (active)
CCOC(=O)c1ccccc1NC(=O)c1c(O)c2ccccc2n(CC)c1=O | -9.2% (inactive)
Oc1ccccc1C1Nc2cccc3cccc(c23)N1 | -21.5% (inactive)
Cc1cnc(NC(=O)CCCSc2nc3ccccc3s2)s1 | -1.8% (inactive)
CCc1ccccc1NC(=O)CN1CCC(NC(=O)COC)CC1 | -16% (inactive)
Cc1c(NC(=O)C(C)OC(=O)CC2Sc3ccccc3NC2=O)c(=O)n(-c2ccccc2)n1C (centres undefined) | -14.3% (inactive)
O=c1n(Cc2ccccc2Cl)c2sc3c(c2c2ncnn12)CCCC3 | -20.8% (inactive)
CCCc1cc(C(=O)Nc2sc3c(c2C#N)CCC3)no1 | 5.7% (inactive)
Cc1cc(NC(=O)c2cc(-c3ccncc3)nc3c(C)cccc23)no1 | 64.9% (active)
COC(=O)c1[nH]c2c(c1C)C(=O)CC(c1cccs1)C2 (centres undefined) | 70.9% (active)
CCOC(=O)CC12CN3CN(C1)CC(CC(=O)OCC)(C3)C2=O | -0.6% (inactive)
CCNC(=O)CCC(=O)Nc1cc(Cl)ccc1C | -6.9% (inactive)
